The target in assay [1] is Lysosomal acid glucosylceramidase (Homo sapiens) (UniProt P04062). In words: Glucocerebrosidase-p2 (AID 348; in the data active means potency below about 10 µM; further: potency means the concentration at half of the fitted maximal effect). Particulars: purified GBA, blue fluorogenic substrate, 40 min. Summed up: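 Compounds titrated from 0.6 nM upwards against 0.2 nM enzyme in pH 5.9 citric acid/KH2PO4, taurocholate, tween-20; blue fluorogenic substrate 80 uM, 40 min room temperature, stopped and read Ex 365/Em 440 for AC50.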

A short description of assay [2]: AP1 Signaling Pathway (AID 357).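 Further: ME-180 reporter cells stimulated with EGF at its EC50 level; on the % scale 0 is the no-effect control and ±100 the full control effect.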 Particulars: ME-180 AP-1-bla reporter, EGF-induced, beta-lactamase ratio, 5 h; at 7.69 µM (top of the series) unless noted. The method in brief:
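First, ME-180 AP-1-bla cells were cultured overnight at 37 °C in low-serum Opti-MEM. Next, titrated compounds with EC50 EGF were incubated 5 hours. Finally, CCF4 was added for 2.5 hours and the 460/530 nm ratio recorded.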

The target in assay [3] is Cytochrome P450 1A2 (Homo sapiens) (UniProt P05177). In words: p450-cyp1a2 (AID 410; calls by dose curve; further: potency means the concentration at half of the fitted maximal effect;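 on activity change, negative = inhibition: -100% = full effect of reference inhibitor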). Particulars: recombinant CYP1A2, luciferin-ME demethylation, luminescence; series mostly up to 57 µM. Summed up:
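Inhibition was calculated relative to 57 uM furafylline (full inhibition). The reaction used human CYP1A2 at 20nM with Luciferin-ME at its Km, 100uM, driven by an NADPH-regenerating system for 60 min at room temperature.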

Assay [4] is described as follows: NFAT Signaling Pathway (AID 444).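 Further: carbachol stimulus at about its EC50 of 1 µM final; on the % scale 0 is the no-effect control and ±100 the full control effect.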 The settings on record: Jurkat NFAT-bla M1, carbachol, beta-lactamase ratio, 5 h; at 7.69 µM (top of the series) unless noted. Summed up:
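Read-out: CCF4 FRET ratio (460 nm/530 nm) after 1 h RT dye loading, used for %activity and AC50 from titration series. Cells: Jurkat NFAT-β-lactamase/M1 line, treated with compound plus 1 uM carbachol for 5 h, 37 °C.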

The nature of assay [5]: Stat Signaling Pathway (AID 446).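 Further: ME-180 cervical cancer cells given 40 pM IL-6 alongside compound; SIE-controlled beta-lactamase reporter measured as 460/530 nm FRET emission ratio; on the % scale 0 is the no-effect control and ±100 the full control effect.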 The settings on record: ME-180 (cervical carcinoma) SIE beta-lactamase reporter, IL-6 stimulated, 5 h; at 7.69 µM (top of the series) unless noted. The method in brief:
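ME-180 SIE-bla cells; overnight plating; cpd + IL-6 40 pM, 5 h, 37 C; LiveBLAzer 2.5 h RT; 460/530 nm emission ratio. Normalized to 300 pM IL-6 and 125 nM JAK inhibitor controls.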

The target of assay [6] is Glucocorticoid receptor (Homo sapiens) (UniProt P04150). In words: GR-EFC Redistribution (AID 451; calls by dose curve; further: potency means the concentration at half of the fitted maximal effect). The settings on record: CHO-K1 GR-EFC translocation, beta-gal luminescence, 2 h. Summed up: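 Translocation of GR-ED fusion to nuclear EA restores b-gal, read by luminescence after 1 h room-temperature detection. Engineered CHO-K1 biosensor cells, 1,000/well, exposed 2 h at 37 C to titrations up to 46 uM final.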

Assay [7] addresses Mitogen-activated protein kinase 10 (Mus musculus) (UniProt Q61831). In words: JNK3 AlphaScreen Assay (AID 530).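 Further: kinase came from lysate of stimulated human HepG2 cells; signal reports phosphorylation of biotinylated GST-cJun 1-79 at Ser73 with 10 µM ATP; on the % scale 0 is the no-effect control and ±100 the full control effect.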 The settings on record: JNK3 lysate, c-Jun phosphorylation; series mostly up to 57.1 µM. The method in brief:
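Room-temperature AlphaScreen kinase assay; pre-activated HepG2 lysate as JNK3 source, biotin-GST-cJun(1-79) substrate, 10 uM ATP, compound 15 min preincubation.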

Assay [8] has as its target 3',5'-cyclic-AMP phosphodiesterase 4B (Homo sapiens) (UniProt Q07343). In words: qHTS Assay for Inhibitors of PDE-IV (AID 607; active means well fitted activation curve with a large enough effect in the main read-out, with a control signal flat, not every such curve was filed as active; further: % of control where 0% means no effect). The settings on record: HEK293 ACTOne CNG channel cells, membrane potential fluorescence; series mostly up to 22.9 µM. Summed up:
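ACTOne HEK293 cells carry a modified cAMP-gated CNG channel and express endogenous PDE4; plated 1000 cells/well, compounds up to 22.9 uM final. Membrane-potential dye fluorescence (ex 535/em 590) was read; parental cells received 10 uM forskolin + 100 uM RO 20-1724.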
In general terms: In qHTS, concentration-response curves come from the screen itself.

Assay [9] concerns the target Cytochrome P450 2C9 (Homo sapiens) (UniProt P11712). In words: qHTS Assay for Inhibitors and Substrates of Cytochrome P450 2C9 (AID 883; active means well fitted curve in the direction sought with a large enough effect; an effect the other way counts as inactive or inconclusive; further: nearly all actives have a fitted effect of over 60% in size; further: potency means the concentration at half of the fitted maximal effect). Particulars: recombinant CYP2C9, luciferin-H luminescence, 60 min; series mostly up to 57.1 µM. Summed up:
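Luminescent read-out of deoxyluciferin hydroxylation, normalized to 57uM sulphaphenazole (AC100). Reaction: 10nM enzyme, 100uM Luciferin-H (equal to KM), 25mM KPO4, 10 min compound preincubation, then 60 min with NADPH regeneration, both at 37C.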

Assay [10] addresses Cytochrome P450 3A4 (Homo sapiens) (UniProt P08684). In words: qHTS Assay for Inhibitors and Substrates of Cytochrome P450 3A4 (AID 884; active means well fitted curve in the direction sought with a large enough effect; an effect the other way counts as inactive or inconclusive; further: nearly all actives have a fitted effect of over 50% in size; further: potency means the concentration at half of the fitted maximal effect). Particulars: recombinant CYP3A4, Luciferin-PPXE luminescence; series mostly up to 57.1 µM. Summed up: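 20 nM human CYP3A4 with 25 uM Luciferin-PPXE (at KM) in 200 mM KPO4, preincubated 10 min with compound; NADPH regeneration started a 60 min RT reaction. Luciferin detected by luminescence, normalized to 57 uM ketoconazole as full inhibition.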

Assay [11] has the same target. In words: qHTS Assay for Activators of Cytochrome P450 3A4 (AID 885; active means well fitted curve in the direction sought with a large enough effect; an effect the other way counts as inactive or inconclusive; further: nearly all actives have a fitted effect of over 65% in size; further: potency means the concentration at half of the fitted maximal effect). The settings on record: recombinant CYP3A4, Luciferin-PPXE luminescence, 60 min; series mostly up to 57.1 µM. The method in brief: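 20nM CYP3A4 + 25uM Luciferin-PPXE (=KM), 200mM KPO4; cpd 10 min RT; NADPH regen, 60 min RT; stop w/ detection buffer, 20 min; luminescence. Normalized to 57 uM ketoconazole.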

A short description of assay [12]: qHTS Assay for Lipid Storage Modulators (AID 1519; calls by dose curve). The settings on record: Drosophila S3 cells, BODIPY lipid droplet/cell ratio, laser cytometry, cells loaded with oleic acid; for activity change, negative = inhibition: at 57.5 µM (top of the series). Summed up: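 Cells seeded at 5,000 per well were treated with compounds over a concentration series and loaded with oleic acid (400 uM, as added). Lipid droplet fluorescence (488 nm excitation, 500-530 nm channel) was read by laser-scanning cytometry and normalized to 20 uM Triacsin C.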

A short description of assay [13]: Primary qHTS for small molecule stabilizers of the endoplasmic reticulum resident proteome: Secreted ER Calcium Modulated Protein (SERCaMP) assay (AID 1508630; active means well fitted curve in the direction sought with a large enough effect; an effect the other way counts as inactive or inconclusive; further: on the % scale 0 is the no-effect control and ±100 the full control effect). Particulars: SH-SY5Y GLuc-SERCaMP (Gaussia luciferase released on ER calcium loss) secretion, thapsigargin, luminescence; series mostly up to 38.4 µM. The method in brief:
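GLuc-SERCaMP-expressing SH-SY5Y cells, pretreated 16 h with compound, are challenged with thapsigargin to empty ER calcium stores; after 4 h, coelenterazine is added directly to the medium and luminescence is imaged.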

The target in assay [14] is Cytochrome P450 2C19 (Homo sapiens) (UniProt P33261). In words: qHTS Assay for Inhibitors and Substrates of Cytochrome P450 2C19 (AID 899; active means well fitted curve in the direction sought with a large enough effect; an effect the other way counts as inactive or inconclusive; further: nearly all actives have a fitted effect of over 60% in size; further: potency means the concentration at half of the fitted maximal effect). Particulars: recombinant CYP2C19, luciferin-H EGE luminescence; series mostly up to 57.1 µM. Summed up: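 Luminescence readout of luciferin formed from 10uM Luciferin-H EGE (KM level) by 5 nM CYP2C19 in 50mM KPO4. 60 min NADPH-driven reaction at 37C after 10 min compound preincubation; data scaled to 57uM ketoconazole inhibition.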

For assay [15], the target named is Cytochrome P450 2D6 (Homo sapiens) (UniProt P10635). In words: qHTS Assay for Inhibitors and Substrates of Cytochrome P450 2D6 (AID 891; active means well fitted curve in the direction sought with a large enough effect; an effect the other way counts as inactive or inconclusive; further: potency means the concentration at half of the fitted maximal effect; nearly all actives have a fitted effect of over 60% in size). Particulars: recombinant CYP2D6, luciferin-ME EGE luminescence; series mostly up to 57.1 µM. The method in brief:
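Human CYP2D6 (5 nM) with 30 uM Luciferin-ME EGE (at Km) in 100 mM KPO4, compound preincubated 10 min, then NADPH regeneration system for 60 min at room temperature. Luciferin read by luminescence; normalized to 1.43 uM quinidine.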

The mark [16] stands for this setting: measured here: cell count channel max response.
Where [17] appears, read: measured here: lipid channel max response.

Results filed as inconclusive are left out. Active and inactive are the calls of the source. Unless noted, the call rests on the fitted dose curve; in most records, active means well fitted curve in either direction with a large enough effect (not every such curve was filed as active); inconclusive means small, poorly fitted or top-dose-only effect, or another doubt; inactive means flat fitted curve, though single readings scatter.

Cytochrome P450 2C9 (Homo sapiens), sequence (P11712 whole entry, looked up): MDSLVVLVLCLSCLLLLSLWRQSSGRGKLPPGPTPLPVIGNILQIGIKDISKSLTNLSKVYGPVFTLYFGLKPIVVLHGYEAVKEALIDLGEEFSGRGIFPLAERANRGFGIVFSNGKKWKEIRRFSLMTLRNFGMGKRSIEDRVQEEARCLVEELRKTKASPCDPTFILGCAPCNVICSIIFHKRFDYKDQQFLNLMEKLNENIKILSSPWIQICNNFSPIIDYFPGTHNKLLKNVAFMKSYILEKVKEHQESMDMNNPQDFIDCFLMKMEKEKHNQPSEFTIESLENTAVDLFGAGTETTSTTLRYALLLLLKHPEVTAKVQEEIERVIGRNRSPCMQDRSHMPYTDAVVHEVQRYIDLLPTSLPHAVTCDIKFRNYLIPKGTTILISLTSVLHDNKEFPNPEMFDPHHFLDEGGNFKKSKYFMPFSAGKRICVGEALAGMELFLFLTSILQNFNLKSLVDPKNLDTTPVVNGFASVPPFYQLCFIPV
Glucocorticoid receptor (Homo sapiens), sequence (P04150 whole entry, looked up, the tested form may be a part): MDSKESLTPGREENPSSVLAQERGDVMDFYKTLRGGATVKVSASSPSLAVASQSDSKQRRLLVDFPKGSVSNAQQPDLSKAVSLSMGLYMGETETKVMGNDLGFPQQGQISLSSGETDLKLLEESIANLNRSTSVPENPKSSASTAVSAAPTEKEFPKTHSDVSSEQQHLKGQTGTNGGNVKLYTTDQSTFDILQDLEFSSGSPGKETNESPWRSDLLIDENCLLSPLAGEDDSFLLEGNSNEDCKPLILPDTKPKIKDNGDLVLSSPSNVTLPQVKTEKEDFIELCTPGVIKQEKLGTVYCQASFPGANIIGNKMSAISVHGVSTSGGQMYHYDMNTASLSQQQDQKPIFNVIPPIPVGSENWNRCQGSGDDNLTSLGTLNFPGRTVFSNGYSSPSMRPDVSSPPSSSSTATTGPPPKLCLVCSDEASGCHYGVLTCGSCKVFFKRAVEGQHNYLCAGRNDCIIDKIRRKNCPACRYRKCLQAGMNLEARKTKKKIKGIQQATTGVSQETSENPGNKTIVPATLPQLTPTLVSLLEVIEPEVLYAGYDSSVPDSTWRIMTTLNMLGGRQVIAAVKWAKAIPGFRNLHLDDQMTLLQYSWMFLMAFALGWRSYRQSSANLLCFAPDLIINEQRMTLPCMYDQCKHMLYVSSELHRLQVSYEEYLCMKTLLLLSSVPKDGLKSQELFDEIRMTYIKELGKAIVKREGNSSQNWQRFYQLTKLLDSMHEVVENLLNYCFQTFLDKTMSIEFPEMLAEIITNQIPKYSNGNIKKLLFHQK
Lysosomal acid glucosylceramidase (Homo sapiens), sequence (P04062 whole entry, looked up): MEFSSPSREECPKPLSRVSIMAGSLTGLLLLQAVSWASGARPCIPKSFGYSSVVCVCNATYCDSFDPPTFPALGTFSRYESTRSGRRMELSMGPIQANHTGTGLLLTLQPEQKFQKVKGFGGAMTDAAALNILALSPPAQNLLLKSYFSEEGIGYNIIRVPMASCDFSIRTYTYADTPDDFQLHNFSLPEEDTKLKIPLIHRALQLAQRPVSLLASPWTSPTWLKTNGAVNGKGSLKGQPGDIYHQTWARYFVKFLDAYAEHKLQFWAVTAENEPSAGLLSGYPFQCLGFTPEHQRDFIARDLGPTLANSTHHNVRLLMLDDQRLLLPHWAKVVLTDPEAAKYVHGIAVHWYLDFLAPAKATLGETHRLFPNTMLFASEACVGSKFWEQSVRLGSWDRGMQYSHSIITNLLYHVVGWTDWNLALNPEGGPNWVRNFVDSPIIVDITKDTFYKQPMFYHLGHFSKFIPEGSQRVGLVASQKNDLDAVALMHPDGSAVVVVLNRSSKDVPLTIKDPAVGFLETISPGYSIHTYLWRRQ
Cytochrome P450 3A4 (Homo sapiens), sequence (P08684 whole entry, looked up): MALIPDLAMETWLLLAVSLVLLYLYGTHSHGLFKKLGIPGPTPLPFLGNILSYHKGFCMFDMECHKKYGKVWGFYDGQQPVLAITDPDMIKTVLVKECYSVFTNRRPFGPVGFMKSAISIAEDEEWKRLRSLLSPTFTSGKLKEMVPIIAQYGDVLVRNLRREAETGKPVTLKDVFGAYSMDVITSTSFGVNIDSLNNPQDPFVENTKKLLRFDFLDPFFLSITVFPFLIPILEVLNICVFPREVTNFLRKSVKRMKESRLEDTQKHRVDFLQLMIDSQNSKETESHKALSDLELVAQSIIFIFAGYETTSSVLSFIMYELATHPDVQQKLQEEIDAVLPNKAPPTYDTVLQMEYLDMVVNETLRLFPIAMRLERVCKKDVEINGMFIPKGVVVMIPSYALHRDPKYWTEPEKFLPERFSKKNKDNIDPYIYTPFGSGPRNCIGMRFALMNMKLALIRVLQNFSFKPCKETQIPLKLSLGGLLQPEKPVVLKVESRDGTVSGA
Cytochrome P450 1A2 (Homo sapiens), sequence (P05177 whole entry, looked up): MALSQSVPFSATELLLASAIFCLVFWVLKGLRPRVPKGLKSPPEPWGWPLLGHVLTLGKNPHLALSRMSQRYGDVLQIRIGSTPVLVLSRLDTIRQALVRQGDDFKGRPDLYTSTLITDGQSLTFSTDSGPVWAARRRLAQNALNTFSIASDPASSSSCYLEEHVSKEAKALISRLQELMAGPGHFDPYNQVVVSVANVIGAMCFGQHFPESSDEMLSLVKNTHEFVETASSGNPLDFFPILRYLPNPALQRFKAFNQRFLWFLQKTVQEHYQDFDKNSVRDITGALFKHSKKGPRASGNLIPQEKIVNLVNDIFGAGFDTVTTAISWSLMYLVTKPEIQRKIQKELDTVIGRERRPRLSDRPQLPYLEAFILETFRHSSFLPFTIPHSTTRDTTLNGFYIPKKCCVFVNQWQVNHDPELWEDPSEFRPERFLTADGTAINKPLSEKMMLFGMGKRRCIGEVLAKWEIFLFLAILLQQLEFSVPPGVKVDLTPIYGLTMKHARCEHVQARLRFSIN
3',5'-cyclic-AMP phosphodiesterase 4B (Homo sapiens), sequence (Q07343 whole entry, looked up): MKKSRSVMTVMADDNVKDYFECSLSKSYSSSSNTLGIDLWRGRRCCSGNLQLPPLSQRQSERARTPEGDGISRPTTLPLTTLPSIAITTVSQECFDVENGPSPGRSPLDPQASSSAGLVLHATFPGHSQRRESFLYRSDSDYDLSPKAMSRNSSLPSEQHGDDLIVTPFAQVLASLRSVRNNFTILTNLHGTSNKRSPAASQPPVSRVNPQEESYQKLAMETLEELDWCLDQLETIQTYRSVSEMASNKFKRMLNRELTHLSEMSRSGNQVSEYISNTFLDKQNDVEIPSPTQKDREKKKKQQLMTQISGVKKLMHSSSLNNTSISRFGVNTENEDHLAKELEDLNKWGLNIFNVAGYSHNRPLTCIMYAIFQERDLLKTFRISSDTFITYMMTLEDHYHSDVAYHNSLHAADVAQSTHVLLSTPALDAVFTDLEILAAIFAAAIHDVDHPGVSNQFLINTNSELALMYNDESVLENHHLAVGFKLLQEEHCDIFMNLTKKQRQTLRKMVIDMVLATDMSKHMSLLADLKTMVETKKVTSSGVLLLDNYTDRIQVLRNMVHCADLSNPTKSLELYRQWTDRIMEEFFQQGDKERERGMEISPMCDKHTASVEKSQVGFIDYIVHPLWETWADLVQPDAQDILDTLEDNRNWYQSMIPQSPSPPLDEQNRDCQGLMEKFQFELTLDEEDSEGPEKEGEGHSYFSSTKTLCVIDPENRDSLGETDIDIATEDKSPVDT
Cytochrome P450 2C19 (Homo sapiens), sequence (P33261 whole entry, looked up): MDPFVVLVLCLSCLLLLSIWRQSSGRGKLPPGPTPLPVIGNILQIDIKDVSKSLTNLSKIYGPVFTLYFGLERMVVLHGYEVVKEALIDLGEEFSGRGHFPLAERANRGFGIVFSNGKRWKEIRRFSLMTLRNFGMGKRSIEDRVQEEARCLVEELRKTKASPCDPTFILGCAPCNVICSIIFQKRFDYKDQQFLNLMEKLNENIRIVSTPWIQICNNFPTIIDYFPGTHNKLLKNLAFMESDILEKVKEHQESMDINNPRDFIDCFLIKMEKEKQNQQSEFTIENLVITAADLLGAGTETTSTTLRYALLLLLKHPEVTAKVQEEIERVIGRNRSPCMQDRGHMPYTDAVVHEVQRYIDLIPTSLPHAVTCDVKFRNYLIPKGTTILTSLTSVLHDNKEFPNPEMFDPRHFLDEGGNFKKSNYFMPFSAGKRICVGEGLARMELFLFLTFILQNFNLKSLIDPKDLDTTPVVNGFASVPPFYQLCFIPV
Cytochrome P450 2D6 (Homo sapiens), sequence (P10635 whole entry, looked up): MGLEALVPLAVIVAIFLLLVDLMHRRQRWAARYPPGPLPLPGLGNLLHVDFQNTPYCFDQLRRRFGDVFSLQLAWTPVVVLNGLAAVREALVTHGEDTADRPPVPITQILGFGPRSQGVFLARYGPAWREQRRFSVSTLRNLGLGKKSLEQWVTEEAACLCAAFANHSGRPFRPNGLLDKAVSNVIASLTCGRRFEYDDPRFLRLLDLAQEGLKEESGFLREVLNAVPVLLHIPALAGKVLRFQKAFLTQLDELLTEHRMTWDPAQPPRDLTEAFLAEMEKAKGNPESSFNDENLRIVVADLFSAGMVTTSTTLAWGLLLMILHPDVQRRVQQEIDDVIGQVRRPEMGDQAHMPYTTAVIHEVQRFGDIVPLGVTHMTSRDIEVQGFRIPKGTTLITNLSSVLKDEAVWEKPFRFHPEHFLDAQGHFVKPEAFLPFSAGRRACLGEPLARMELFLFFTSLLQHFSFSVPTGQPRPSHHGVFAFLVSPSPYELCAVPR

With `COc1ccccc1CN1CC[C@@]2(CCCN(C(=O)c3c(C)noc3C)C2)C1`, the Potency is > 11.4 µM (inactive) in assay [1], > 46 µM (inactive) in [6] and 1.58 µM (active) in assay [10]. Also, the activity change, negative = inhibition in [2] was -0.263% (inactive); in assay [4] it was -13.2% (inactive); in assay [12], 6.24% (inactive). For the same compound, the Potency result in [3], in [8], in assay [9], in assay [11] and in [13] was “inactive” each time. The activity, negative = inhibition in assay [5] was -3.34% (inactive). Further, the call in assay [7] was inactive. In addition, the max response in [12] (setting [16]) came out at 6.8%; in assay [12] (setting [17]) it was 12.8%.

With `O=C(c1cccc(F)c1)N1CCC2(CC1)CCN(c1ccccc1)CC2`, the Potency was > 11.4 µM (inactive) in assay [1], 15.8 µM (active) in [3], > 46 µM (inactive) in assay [6] and 7.94 µM (active) in assay [11]. In addition, the activity change, negative = inhibition is -0.371% (inactive) in assay [2], -2.46% (inactive) in assay [4] and 3.88% (inactive) in assay [12]. Besides, in [5], the activity, negative = inhibition was -10.8% (inactive). Further, the compound was classed as inactive in assay [7]. Also, the Potency entry in [8], in assay [10] and in assay [13] was “inactive” each time. In addition, the max response was -3.82% in [12] (setting [16]) and 4.22% in assay [12] (setting [17]).

Turning to `O=C(c1ccncc1)N1CCC2(CC1)CN(c1ccccc1)C2`, the Potency was > 11.4 µM (inactive) in [1], > 46 µM (inactive) in [6], 2.51 µM (active) in assay [9] and 0.316 µM (active) in [14]. The activity change, negative = inhibition in assay [2] is -2.66% (inactive); in assay [4] it was 4.65% (inactive); in assay [12], 6.84% (inactive). Moreover, the Potency result in assay [3], in [8] and in assay [13] was “inactive” each time. The activity, negative = inhibition in [5] was 3.39% (inactive). In addition, the compound was called inactive in [7]. In addition, the results for the max response in assay [12] (setting [16]) and in assay [12] (setting [17]) were 9.42% and 18.7%, respectively.

As for `CC(C)NC(=O)N1CCCC2(CCN(S(=O)(=O)c3ccccc3)CC2)C1`, the Potency is > 11.4 µM (inactive) in [1], > 46 µM (inactive) in [6], 7.94 µM (active) in [10] and 0.316 µM (active) in [15]. In addition, the activity change, negative = inhibition was -4.26% (inactive) in [2], -5.06% (inactive) in assay [4] and 4.51% (inactive) in assay [12]. For the same compound, the Potency result in assay [3], in assay [8], in assay [11] and in assay [13] was “inactive” each time. Also, in assay [5], the activity, negative = inhibition is -5.18% (inactive). For the same compound, the compound was classed as inactive in assay [7]. Also, the max response in [12] (setting [16]) came out at 20%; in assay [12] (setting [17]), 26.7%.

On to `Cc1noc(C)c1C(=O)N1CCC2(CCCN(C(=O)NC(C)C)C2)CC1`, for which the figures for the Potency in [1] and in assay [6] were > 11.4 µM (inactive) and > 46 µM (inactive), respectively. In addition, the activity change, negative = inhibition in [2] is 10.5% (inactive); in assay [4], 8.68% (inactive); in assay [12] it was 6.76% (inactive). Besides, the Potency result in assay [3], in [8], in [9], in [14] and in [13] was “inactive” in each case. Further, the activity, negative = inhibition in [5] is -2.07% (inactive). Moreover, the outcome in assay [7] was inactive. Further, the max response turned out to be 0.437% in assay [12] (setting [16]) and 10.1% in [12] (setting [17]).

For `O=C(c1cc(C(F)(F)F)cc(C(F)(F)F)c1)N1CCC2(CC1)CN(c1ccccc1)C2`, the Potency is > 11.4 µM (inactive) in assay [1], > 46 µM (inactive) in [6] and 3.98 µM (active) in [11]. Also, the activity change, negative = inhibition is 29.9% (inactive) in assay [2], -25.4% (inactive) in assay [4] and -8.64% (inactive) in assay [12]. Besides, the Potency entry in [3], in assay [8] and in [13] was “inactive” in each case. Moreover, the activity, negative = inhibition in [5] was 2.58% (inactive). Also, in assay [7], the compound was classed as inactive. Also, the results for the max response in assay [12] (setting [16]) and in [12] (setting [17]) were 5.35% and -1.3%, respectively.

The record behind these values is PubChem BioAssay (NCATS).
